Only some compounds are listed: those with a hit (about 3.5% of all), similar ones and a draw of the others.
Pf apPOL block: Pf-apPOL DNA polymerase inhibition | AID 1794808 | 0.25% of 210,000 active | Recombinant Pf-apPOL, molecular beacon fluorescence, 1.5 h | inhibition, % at 10 µM
mHTT-CaM PPI inh: inhibitors of human mutant huntingtin-calmodulin interaction; P42858; AlphaScreen His-mHTT/GST-CaM binding, luminescence; inhibition, % at 15 µM; 3.6% of 190,000 active; AID 1671202;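 further: 0% = both proteins with DMSO and 100% = one protein alone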
* hit, by the source's call; / = no result given. No stated cut-off is given here; in the data, active means inhibition above about 50%; inactive means the rest.

SMILES	Pf apPOL block	mHTT-CaM PPI inh
O=C(CN(CCc1ccccc1)S(=O)(=O)c1ccc(Br)cc1)NC1CC1	3	7
CCOc1cc(C2Nc3cc(C)c(C)cc3NC3=C2C(=O)CC(C)(C)C3)cc(Cl)c1O (stereo unspecified)	-6	53*
Cc1cc(NC(=O)CSc2nc3n[nH]c(C)c3c(=N)n2-c2ccc(Cl)c(C)c2)no1	1	48
O=C(c1ccc(F)cc1F)N1CCC(n2nc(-c3ccsc3)ccc2=O)CC1	-5	100*
COc1cc([N+](=O)[O-])ccc1N1CCCC1	4	21
CC(=O)NCCc1csc(C2CCN(C(=O)c3ccc4ccccc4n3)CC2)n1	0	27
OC(COc1ccc2c(c1)CCC2)CN1CCN(c2ccccc2)CC1 (stereo unspecified)	-11	15
O=C1S/C(=C\c2ccccc2F)C(=O)N1CN1CCOCC1	3	-4
O=C(Nc1cc(F)ccc1F)N1CCc2nc[nH]c2C1	-3	-6
Cc1ccccc1-n1cc2c(c1-c1ccccc1)c(=O)n(C)c(=O)n2C	2	6
CCC(=O)N1CCN(c2nc(C)nc(CC)c2Cc2ccccc2F)CC1	-2	8
CC1CCc2cc(F)cc3c(O)c(C(=O)NCCCN4CCOCC4)c(=O)n1c23 (stereo unspecified)	-80	27
COc1ccc(NC(=O)CSC2=NC(=O)CC(C)=N2)cc1	76*	-1
CC(=O)Nc1ccc(S(=O)(=O)Nc2ccc(C)cc2[N+](=O)[O-])cc1	0	51*
COc1ccc(C2CC(c3ccc(C)cc3)Nc3ncnn32)c(OC)c1OC (stereo unspecified)	-6	24
C=CCN1C(=O)C(O)(CC(=O)c2ccc(OC)c([N+](=O)[O-])c2)c2ccccc21 (stereo unspecified)	-1	15
CC1(C)CC(=O)C2=C(C1)Nc1ccccc1NC2c1cccc([N+](=O)[O-])c1 (stereo unspecified)	-2	0
CC(=O)N1/C(=C/c2ccncc2)C(=O)c2ccccc21	-7	-4
Cc1ccccc1C(=O)Nc1cccn2nc(C3CC3)nc12	-24	17
O=C(Oc1ccccc1OC(=O)N1CCCCC1)N1CCCCC1	-1	-4
O=C(Nc1nccn(-c2ccc(Br)cc2)c1=O)c1ccc(F)cc1	-4	5
c1ccc(Nc2nc(-c3ccccc3)[n+](-c3ccccc3)s2)cc1	-8	22
COc1cc(/C=C2/C(=O)N(c3ccc(C)c(Cl)c3)N=C2C)ccc1O	-2	52*
CCc1cc2c(=O)c(-c3nc4ccccc4n3C)c(C(F)(F)F)oc2cc1O	-1	97*
CC1(C)CC(=O)C2=C(C1)N=C1c3ccccc3C(=O)C1C2c1cccc(Cl)c1 (stereo unspecified)	-2	64*
SMILES	Pf apPOL block	mHTT-CaM PPI inh
COC(=O)c1ccc(NC(=O)Cc2csc(NC(=O)Nc3ccccc3OC)n2)cc1	5	25
O=C(CSc1nccn1-c1ccc([N+](=O)[O-])cc1)Nc1cc(C(F)(F)F)ccc1Cl	-8	51*
COc1ccc(Cl)cc1N1CCN(C(C)C(=O)Nc2ccc(C)cc2)CC1 (stereo unspecified)	0	99*
O=C1/C(=C/C=C/c2ccco2)CC/C1=C\C=C\c1ccco1	1	84*
Cc1nc2ccccc2n1C(=O)c1ccc(F)cc1	-6	-7
Cc1cc(OCc2nc(C(=O)NC(C)C)cs2)ccc1Cl	-10	66*
Cc1cccc(C(=O)N2CCC(=O)N([C@H](COCc3cccc(C(F)(F)F)c3)Cc3ccccc3)CC2)c1	-7	99*
CC(C)c1cccc(NC(=O)Cn2ccc3sccc3c2=O)c1	0	0
COc1cc(N2CN=c3s/c(=C\c4ccco4)c(=O)n3C2)cc(OC)c1OC	-10	21
c1ccc(Cc2c[nH]c3ccccc23)cc1	-1	61*
O=C(Nc1cc(Br)ccc1O)c1noc2c1CCCCC2	-2	-5
O=C(O)c1ccc2c(c1)C1C=CCC1C(c1ccc(Cl)cc1Cl)N2 (stereo unspecified)	-4	67*
C[C@H](c1ccccc1)N1C[C@H](COCc2ccccc2)Oc2cc(N3CC[C@@H](O)C3)ccc2S1(=O)=O	11	54*
COc1cccc(C(=O)Nc2c3c(nn2-c2ccc(F)cc2)CS(=O)(=O)C3)c1	-1	-3
C#CCn1nnc(-c2cc(C(F)(F)F)cc(C(F)(F)F)c2)n1	-8	/
O=C1CC(=C2C(=O)c3ccccc3C2=O)c2ccccc21	/	86*
CC1(C)Cc2c(c(-c3ccccc3)nc(N3CCCC3)c2C(N)=O)CO1	-2	3
Oc1c(Cl)cc(Cl)cc1C=Nc1cccc2cccnc12	6	55*
CCOC(=O)Cc1csc(NC(=O)CSc2ccccn2)n1	0	/
COc1cc(Cl)cc(/C=C2\C(=O)Nc3ccc(Br)cc32)c1OC	-3	57*
COc1ccc(Br)cc1CN1CCN(c2ccccn2)CC1	-3	3
OC(CCN1CCCCC1)c1ccc(-c2ccccc2)cc1 (stereo unspecified)	-4	/
Cc1cccc(NC(=O)N2CCC3(CC2)Nc2cc(F)ccc2-n2cccc23)c1	0	55*
C=CSc1sc(Cl)c(N2CCOCC2)c1[N+](=O)[O-]	0	34
CCN(CC)C1C(=O)Nc2ccc(Br)cc2C1c1ccccc1Cl (stereo unspecified)	13	94*
SMILES	Pf apPOL block	mHTT-CaM PPI inh
COc1ccc(-c2ccc(CN3C(C(C)C)C(=O)N(Cc4cn(CCC5OCCCO5)nn4)CCS3(=O)=O)cc2)cc1OC (stereo unspecified)	5	44
COc1ccccc1C(=O)N1CCCN(C2CCN(Cc3ccc(F)cc3)C2=O)CC1 (stereo unspecified)	-2	15
Cc1ccc(N2C(=O)C3C4c5ccccc5C(C(=O)O)(c5ccccc54)C3C2=O)cc1 (stereo unspecified)	1	17
Cc1ccc(C(=O)Nc2c3c(nn2C(C)(C)C)CSC3)cc1[N+](=O)[O-]	4	29
Cc1ccc(-c2nn3c(C)nnc3c3ccccc23)cc1	0	12
O=C1N=c2ccccc2=C1c1sc(Nc2ccc(Br)cc2)nc1O	6	28
CCN(CCCNC(=O)c1ccc2c(c1)NC(=O)C1CCCN21)Cc1ccccc1 (stereo unspecified)	50*	19
CCOc1ccc(N2COc3cc4c(cc3C2)OCO4)cc1	-14	8
Cc1cccc(NC(c2ccccc2F)c2ccc3ccc(C)nc3c2O)n1 (stereo unspecified)	-4	71*
Fc1ccc(C2Nc3c(F)cccc3C3C=CCC32)cc1 (stereo unspecified)	-6	57*
Cc1cccc(C)c1NC(=O)CN(C)S(=O)(=O)c1ccc2[nH]c3c(c2c1)CCCC3	-3	26
CCN(CC)S(=O)(=O)c1ccc(-c2csc(=Nc3ccc(C)cc3)n2C)cc1	-9	-1
CCN1c2ccccc2C(=O)NC12CCN(C(=O)NCCc1ccccc1)CC2	-2	-2
CCOc1ccc(-c2[nH]ncc2Oc2ccccc2)c(O)c1	-4	39
CCN1C(=O)c2cccnc2Sc2cc(NC(=O)C3CC3)ccc21	-3	-1
O=C(c1nnn(-c2ccccc2F)c1-c1ccccn1)N1CCN(c2ncccn2)CC1	-5	0
Cc1c(C(=O)N2CCCCC2)oc2ccc(S(=O)(=O)N3CCOCC3)cc12	11	10
Cc1ccccc1C1CCCN1C(=O)Cc1ccc(Cl)cc1 (stereo unspecified)	1	58*
O=C1Nc2ccc(Br)cc2C12NN=C(c1ccccc1)S2 (stereo unspecified)	0	100*
COc1ccc(C(NC(=O)CCC(NC(=O)OCc2ccccc2)C(=O)O)c2ccc(OC)cc2)cc1 (stereo unspecified)	-15	/
CCC(Sc1nc2n[nH]c(C)c2c(=N)n1-c1cccc(Cl)c1)C(=O)NCCOC (stereo unspecified)	-2	61*
O=C(Nc1c(-c2ccccc2)nc2ccccn12)c1ccc(Cl)c([N+](=O)[O-])c1	-2	67*
O=C(c1cc(F)c(F)cc1Cl)N1CCN(c2ccc([N+](=O)[O-])cc2Cl)CC1	-1	2
COc1ccccc1C=NNC(=S)NCc1ccco1	8	/
CC1(C)CC(=O)C=C(NCc2ccc3c(c2)OCO3)C1	3	1
